This passage reports growth results from PubChem BioAssay (NCI).

About 83,000 compounds went through this panel and 20% of them were active in at least one assay; those are over-represented in the sample as a whole.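 Treatment: one concentration, 48 hours, 96-well format. Scoring: percent growth, with anything below 10 considered active.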 Unmarked numbers belong to inactive results. Activity calls are given as the source filed them.

Some test systems named below: NCI-H23 lung; NCI-H226 lung; NCI-H322M lung; HOP-62 NSCLC; NCI-H460 lung; NCI-H522 lung; A549/ATCC NSCLC; 786-0 renal; COLO 205 colon; DU-145 prostate; K-562 leukemia; MALME-3M melanoma; MDA-MB-231 breast; RXF 393 renal; SF-268 CNS; SF-295 CNS; SF-539 CNS; UACC-257 melanoma; M14 melanoma.
What all share (assay): NCI-60 one-dose screen, 48 h (100 = growth as untreated, 0 = no growth, -100 = all killed)
Settings in all cases: 10 µM unless noted

With `O=C1CCCN1C1CCN2CCCc3cccc1c32` (stereo unspecified), the growth was 105% in the experiment on NCI-H23 lung; 111% in the experiment with NCI-H226 lung; 114% in the experiment on NCI-H322M lung; 97% in the experiment on HOP-62 NSCLC; 110% in the experiment on NCI-H460 lung; 84.2% with NCI-H522 lung. Further, the growth in the experiment with A549/ATCC NSCLC was 107%; with 786-0 renal, 101%; in the experiment with COLO 205 colon, 110%; in the experiment with DU-145 prostate, 119%; in the experiment with K-562 leukemia, 109%; in the experiment with MALME-3M melanoma, 94.2%. The growth in the experiment on MDA-MB-231 breast is 101%; in the experiment with RXF 393 renal it was 128%; with SF-268 CNS, 112%; in the experiment on SF-295 CNS, 110%; in the experiment with SF-539 CNS, 101%; in the experiment on UACC-257 melanoma, 111%. The growth with M14 melanoma is 100%.

Consider `CN(C)CC(=O)c1ccc2cc(Br)c3ccccc3c2c1`, for which the growth with NCI-H23 lung was 74.1%; with NCI-H226 lung it was 88.1%; in the experiment with NCI-H322M lung, 75.7%; in the experiment with HOP-62 NSCLC, 83.2%; in the experiment on NCI-H460 lung it was 59.4%; in the experiment with NCI-H522 lung, 9.3% (active). Further, the growth in the experiment on A549/ATCC NSCLC was 51.5%; with 786-0 renal, 47.4%; in the experiment on COLO 205 colon it was 74.1%; in the experiment with DU-145 prostate, 77.8%; in the experiment with K-562 leukemia it was 38.5%; with MALME-3M melanoma it was 106%. In addition, the growth with MDA-MB-231 breast was 76.4%; in the experiment with RXF 393 renal, 72.2%; in the experiment with SF-268 CNS, 77.6%; in the experiment with SF-295 CNS it was 82.8%; in the experiment with SF-539 CNS, 79.5%; in the experiment with UACC-257 melanoma, 66%. Also, the growth in the experiment with M14 melanoma is 77.2%.

`CC(C)CCSc1nc(-c2ccc(F)cc2)c(C#N)c(N2CCCCC2)n1`: the growth was 90.6% in the experiment with NCI-H23 lung; 88.8% in the experiment on NCI-H226 lung; 94.5% in the experiment on NCI-H322M lung; 102% with HOP-62 NSCLC; 93.1% in the experiment on NCI-H460 lung; 78.8% with NCI-H522 lung. The growth is 83.3% in the experiment with A549/ATCC NSCLC; 98.5% in the experiment with 786-0 renal; 103% in the experiment with COLO 205 colon; 97% with DU-145 prostate; 78.8% in the experiment with K-562 leukemia; 93.9% with MALME-3M melanoma. Moreover, the growth in the experiment with MDA-MB-231 breast was 88%; with RXF 393 renal, 94.3%; in the experiment with SF-268 CNS, 97.3%; in the experiment with SF-295 CNS, 103%; in the experiment on SF-539 CNS, 107%; in the experiment on UACC-257 melanoma, 84.7%. Besides, the growth in the experiment with M14 melanoma is 99.2%.

Take `O=C(Nc1ccccc1)c1cc2ccccc2s1`: the growth in the experiment with NCI-H23 lung is 74.8%; in the experiment with NCI-H226 lung it was 88.4%; in the experiment with NCI-H322M lung, 75.6%; in the experiment with HOP-62 NSCLC, 94.5%; with NCI-H460 lung it was 39.7%; with NCI-H522 lung, 82.4%. The growth in the experiment with A549/ATCC NSCLC is 69.4%; with 786-0 renal, 92.8%; with COLO 205 colon, 95.1%; with DU-145 prostate, 103%; in the experiment with K-562 leukemia, 87.1%; with MALME-3M melanoma, 108%. The growth in the experiment on MDA-MB-231 breast was 78.2%; with RXF 393 renal it was 110%; in the experiment on SF-268 CNS, 95.6%; with SF-295 CNS, 96.8%; in the experiment with SF-539 CNS, 110%; in the experiment on UACC-257 melanoma it was 95.1%. In addition, in the experiment on M14 melanoma, the growth is 75.5%.

In the case of `O=C(N/N=C/c1ccc([N+](=O)[O-])cc1)c1ccccc1Nc1ccnc(C(F)(F)F)c1`, the growth in the experiment with NCI-H23 lung was 62.3%; in the experiment on NCI-H226 lung it was 70.8%; in the experiment with NCI-H322M lung it was 83.3%; in the experiment on HOP-62 NSCLC it was 48.8%; in the experiment on NCI-H460 lung it was 94.3%; in the experiment on NCI-H522 lung, 67.9%. Also, the growth with A549/ATCC NSCLC was 82%; with 786-0 renal, 81.8%; with COLO 205 colon, 103%; in the experiment on DU-145 prostate, 98.6%; in the experiment on K-562 leukemia, 78%; in the experiment on MALME-3M melanoma, 86%. In addition, the growth in the experiment with MDA-MB-231 breast is 70.4%; in the experiment on RXF 393 renal, 91.7%; in the experiment with SF-268 CNS, 86.2%; in the experiment with SF-295 CNS, 83.8%; with SF-539 CNS, 84.3%; in the experiment with UACC-257 melanoma it was 79.4%. In the experiment with M14 melanoma, the growth is 101%.

Turning to `CC(C)OC1OC(OC(C)C)C(OC(C)C)OC1OC(C)C` (stereo unspecified), the growth is 94.9% in the experiment with NCI-H23 lung; 99.9% with NCI-H226 lung; 98.1% with NCI-H322M lung; 123% in the experiment with HOP-62 NSCLC; 104% in the experiment on NCI-H460 lung; 70.9% with NCI-H522 lung. In addition, the growth in the experiment with A549/ATCC NSCLC was 92.4%; in the experiment with 786-0 renal it was 99.4%; with COLO 205 colon it was 112%; with DU-145 prostate, 112%; in the experiment on K-562 leukemia it was 92.5%; with MALME-3M melanoma, 119%. In addition, the growth is 91.8% in the experiment on MDA-MB-231 breast; 127% in the experiment with RXF 393 renal; 96.5% in the experiment on SF-268 CNS; 109% with SF-295 CNS; 105% with SF-539 CNS; 92.2% in the experiment with UACC-257 melanoma. In addition, in the experiment with M14 melanoma, the growth is 99.2%.

As to `Cc1c(C(N)=O)sc2ncn(CC(=O)NN=C3CCCCC3)c(=O)c12`, the growth was 111% in the experiment with NCI-H23 lung; 96.7% in the experiment with NCI-H226 lung; 116% in the experiment with NCI-H322M lung; 104% in the experiment on HOP-62 NSCLC; 115% in the experiment on NCI-H460 lung; 83.8% with NCI-H522 lung. In addition, the growth in the experiment on A549/ATCC NSCLC is 111%; in the experiment with 786-0 renal, 105%; in the experiment with COLO 205 colon it was 129%; with DU-145 prostate, 111%; in the experiment on K-562 leukemia, 103%; with MALME-3M melanoma, 136%. Also, the growth in the experiment on MDA-MB-231 breast was 103%; with RXF 393 renal, 83.5%; in the experiment with SF-268 CNS, 108%; with SF-295 CNS, 98.6%; with SF-539 CNS, 105%; with UACC-257 melanoma, 165%. In the experiment with M14 melanoma, the growth is 105%.

Turning to `Cc1[nH]c2ccccc2c1C1=CC(=O)C=CC1=O`, the growth in the experiment with NCI-H23 lung is 92.8%; in the experiment with NCI-H226 lung, 94.2%; in the experiment with NCI-H322M lung it was 120%; in the experiment on HOP-62 NSCLC it was 94.7%; in the experiment with NCI-H460 lung, 111%; with NCI-H522 lung, -24.4% (active). Further, the growth is 93.2% in the experiment on A549/ATCC NSCLC; 84.3% with 786-0 renal; 55.7% in the experiment on COLO 205 colon; 103% with DU-145 prostate; 33.4% in the experiment on K-562 leukemia; 123% in the experiment on MALME-3M melanoma. Also, the growth is 87.7% in the experiment with MDA-MB-231 breast; 115% with RXF 393 renal; 83.7% in the experiment on SF-268 CNS; 127% in the experiment on SF-295 CNS; 79.1% in the experiment on SF-539 CNS; 91.6% in the experiment on UACC-257 melanoma. Besides, the growth with M14 melanoma is 79.4%.

`C[C@H](NC(=O)c1snnc1C1CC1)c1c(F)cccc1Cl`: the growth in the experiment on NCI-H23 lung is 97.3%; with NCI-H226 lung, 96.1%; with NCI-H322M lung it was 123%; in the experiment on HOP-62 NSCLC, 107%; with NCI-H460 lung, 110%; with NCI-H522 lung, 94.2%. The growth is 101% in the experiment with A549/ATCC NSCLC; 112% in the experiment on 786-0 renal; 219% in the experiment on COLO 205 colon; 127% with DU-145 prostate; 115% in the experiment on K-562 leukemia; 119% in the experiment on MALME-3M melanoma. The growth was 105% in the experiment with MDA-MB-231 breast; -22.6% (active) with RXF 393 renal; 114% in the experiment on SF-268 CNS; 96.8% with SF-295 CNS; 96.6% in the experiment with SF-539 CNS; 115% with UACC-257 melanoma. For the same molecule, in the experiment with M14 melanoma, the growth was 116%.
